# Peg3 prom inh: Peg3 promoter-driven luciferase inhibitors, primary screen, cell-based, HeLa, luciferase luminescence. HeLa PEG-Prom luciferase reporter, overnight. inhibition, % at 20 µM. 1.7% of 360,000 active. AID 588405, 2011;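 active means inhibition of at least 50% at 20 µM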
# HIF-2a block: HIF-2a reporter inhibitors, primary screen, luminescence, 786-0 RCC cells; inhibition, % at 18.8 µM; 786-0 RCC cells HIF-2a reporter, luciferase luminescence, overnight; 0.72% of 360,000 active;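 active means inhibition of the luminescence signal of 40% or more relative to plate controls, in a single-dose primary screen at 18.75 µM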
# CF NFkB inh: inhibitors of PAF-induced NF-kB signaling, primary screen, cell-based, GFP fluorescence, uHTS; KKLEB NF-kB-GFP reporter, GFP fluorescence overnight; 0.86% of 360,000 active; AID 588850, 2011; inhibition, % at 5 µM;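 active means at least 50% inhibition at 5 µM, scaled per plate between neutral and stimulator controls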;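 further: PAF is a Pseudomonas aeruginosa culture filtrate used as stimulus; plate controls were PAF-stimulated DMSO wells for no effect and unstimulated DMSO wells for full effect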
# ABHD5 PLIN5 PPI: ABHD5-PLIN5 interaction inhibitors, primary screen, cell lysate, split luciferase complementation, luminescence | inhibition, % at 4 µM | Split G. princeps luciferase complementation, 4 h | AID 602281, 2012 | 0.78% of 360,000 active;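 active means inhibition above the mean inhibition across every tested compound plus 3 SD, cut at about 22% in these data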;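 further: 0% = DMSO only wells and the 100% control is not disclosed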
# Target sequence (Q00G26 whole entry, looked up): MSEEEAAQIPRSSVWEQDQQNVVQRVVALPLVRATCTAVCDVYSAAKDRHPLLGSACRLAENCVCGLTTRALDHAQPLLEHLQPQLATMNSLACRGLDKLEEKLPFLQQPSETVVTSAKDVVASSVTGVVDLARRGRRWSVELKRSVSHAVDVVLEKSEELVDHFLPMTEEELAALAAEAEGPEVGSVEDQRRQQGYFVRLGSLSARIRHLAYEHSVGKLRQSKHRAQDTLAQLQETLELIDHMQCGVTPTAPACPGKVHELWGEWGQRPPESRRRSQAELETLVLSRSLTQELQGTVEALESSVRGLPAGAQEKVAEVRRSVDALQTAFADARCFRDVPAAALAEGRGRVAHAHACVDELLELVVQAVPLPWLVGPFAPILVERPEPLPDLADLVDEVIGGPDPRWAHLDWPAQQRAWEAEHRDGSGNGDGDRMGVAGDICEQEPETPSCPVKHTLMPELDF
# Target sequence (Q8WTS1 whole entry, looked up): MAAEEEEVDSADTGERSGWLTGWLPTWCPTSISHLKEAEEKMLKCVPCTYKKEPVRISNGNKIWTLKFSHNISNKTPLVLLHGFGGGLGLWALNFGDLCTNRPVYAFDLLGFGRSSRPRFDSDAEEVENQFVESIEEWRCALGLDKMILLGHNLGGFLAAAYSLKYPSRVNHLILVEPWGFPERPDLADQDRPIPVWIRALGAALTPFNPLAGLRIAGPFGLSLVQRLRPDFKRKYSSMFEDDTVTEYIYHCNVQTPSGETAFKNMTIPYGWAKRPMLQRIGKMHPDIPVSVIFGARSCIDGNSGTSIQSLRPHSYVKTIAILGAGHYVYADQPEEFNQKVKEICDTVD
# MITF TRPM1 inh: inhibitors of MITF-dependent TRPM1 promoter reporter, primary screen, cell-based, SK-MEL-5, single point, luciferase | SK-MEL-5 TRPM1 promoter luciferase, 24 h | 0.83% of 330,000 active | inhibition, % at 12.5 µM | AID 488899, 2010;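 active means mean inhibition across replicates of 60% or more, whatever share of single replicates reaches that level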
# KKLEB cytotox: cytotoxicity in KKLEB CF airway cells, primary screen, cytotoxicity control for CF NF-kB inhibitor project, cell-based, uHTS, fluorescence assay plates; AID 602141, 2011; activity change (cytotoxicity), % at 5 µM; KKLEB CF airway cells viability, ATPlite luminescence, overnight; active compounds read low; cells stimulated with P. aeruginosa culture filtrate; 0.36% of 360,000 active;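 active means corrected activity change at or below -50% at 5 µM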
# * = called active by the depositor; / = no result shown. Most compounds without a hit are left out; they make up all but 3.1% or so of the library.
SMILES,Peg3 prom inh,HIF-2a block,CF NFkB inh,ABHD5 PLIN5 PPI,MITF TRPM1 inh,KKLEB cytotox
COCCNC(=O)/C(C#N)=C/c1ccc(O)cc1,-14.2,-10.1,-3.6,-5.7,-0.1,-7.4
COc1ccc(NC(=O)/C(Cl)=C(/Cl)S(=O)Cc2ccc(Cl)cc2)cn1 (centres undefined),104.0*,97.3*,86.8*,95.6*,93.7*,-88.2*
Cc1ccc(C(=O)N/C(=C\c2ccc(-c3cccc([N+](=O)[O-])c3)o2)C(=O)NCCCN2CCOCC2)cc1,93.7*,-4.8,3.8,4.5,16.4,-4.9
Cc1cc(C(=O)COC(=O)c2ccc3c(c2)OCO3)c(C)n1Cc1cccs1,-290.6,-195.8,-1.3,-5.2,-17.8,0.9
C=CCN1C(=O)/C(=C/c2ccc(OC(C)=O)c(OCC)c2[N+](=O)[O-])SC1=S,-48.5,-133.2,54.1*,-4.9,23.4,-43.7
CCN1/C(=C/c2ccc3cc(C)cc(C)c3[n+]2CC)Sc2cc(C)ccc21,98.9*,-15.1,-245.4,7.9,82.6*,-52.6*
CCN(CC)S(=O)(=O)c1cc(NC(=O)C2CCN(c3ncnc4sc(C)c(C)c34)CC2)ccc1Cl,67.2*,21.1,25.8,-9.9,63.8*,-18.4
COc1ccc(/C=C/C(=O)c2cc(Br)ccc2OC(=O)c2ccco2)cc1OC,7.0,4.7,1.8,1.0,9.7,1.1
O=S(=O)(c1ccc(Cl)c(C(F)(F)F)c1)N1CCN(CC(O)COc2ccccc2F)CC1 (centres undefined),29.6,3.4,2.7,-12.9,7.5,4.7
Nn1cnnc1SCC(=O)Nc1ccc(C2CCCCC2)cc1,-193.9,-116.9,-6.0,2.8,-24.5,-6.1
COc1ccc(CC(N)c2csc(NC(=O)Nc3ccccc3C(C)C)n2)cc1 (centres undefined),100.0*,3.4,-27.9,-3.2,/,10.3
O=C(OCc1ccccc1)c1cccc(-c2nnc(-c3ccccc3)o2)c1,-112.2,10.6,-11.6,1.7,-24.7,6.4
Cc1cn([C@H]2C[C@H](O)[C@@H](CNCc3cc(Cl)ccc3OCc3ccc(Cl)cc3)O2)c(=O)[nH]c1=O,-26.6,-10.4,6.2,3.0,/,-6.9
COc1ccc2nc(SCC(=O)Nc3ccc4sc(C)nc4c3)c(C#N)cc2c1,-37.7,-59.1,16.7,-1.2,2.9,-61.6*
Cc1cc(OC(C)C(=O)NC2CC(C)(C)NC(C)(C)C2)c2c(C)c(C)c(=O)oc2c1 (centres undefined),-19.1,-32.1,-41.6,8.1,/,3.8
O=C(CN1C(=O)S/C(=C\c2ccc(F)cc2)C1=O)Nc1cccc(S(=O)(=O)NCc2ccco2)c1,-8.7,-19.7,3.0,1.3,4.7,7.0
CCN(C[C@H]1N[C@@](Cc2ccccc2)(C(=O)OC)[C@H]2C(=O)N(C)C(=O)[C@@H]12)C(=O)c1ccc(C)cc1,-2.9,10.6,6.5,-1.9,-1.0,8.7
CN(C)CC(O)c1ccc(C=Cc2ccc(Cl)cc2)cc1 (centres undefined),103.5*,-263.2,35.9,11.7,78.3*,-13.4
CC1CCCN(S(=O)(=O)c2ccc(C(=O)Nc3ccccc3-c3nc4ccccc4[nH]3)cc2)C1 (centres undefined),3.8,7.4,67.9*,2.4,1.5,-55.2*
CC(C)CC(NC(=O)C(CO)NC(=O)C1CCC(=O)N1)C(N)=O (centres undefined),7.7,12.2,-1.1,1.2,-7.8,2.3
COC(=O)c1cc2c(n1S(=O)(=O)c1ccc(C)cc1)C(=O)C(=O)c1[nH]cc(C(=O)OCc3ccccc3)c1-2,88.8*,33.0,84.8*,-30.4,107.5*,-69.1*
CCOC(=O)c1ccc(NC(=O)COc2ccccc2CNCCc2ccccc2)cc1,98.0*,-8.5,17.6,11.2,-2.2,-17.8
CCOc1nc2ccccc2cc1C=O,18.4,6.5,23.4,-5.6,19.2,-14.9
CC(C)(C)c1ccc(CC(=O)N2CCC2(C)C(=O)NCc2cccc3ccccc23)cc1 (centres undefined),52.1*,27.7,-2.3,13.1,/,-15.6
CCn1c2ccccc2c2nc3cc(C(=O)O)ccc3nc21,-55.7,-69.4,24.3,-7.4,-2.8,-62.9*
SMILES,Peg3 prom inh,HIF-2a block,CF NFkB inh,ABHD5 PLIN5 PPI,MITF TRPM1 inh,KKLEB cytotox
COC(=O)C1=C(C(=O)OC)[C@@H]2N(C)c3ccccc3[C@@]23C[C@@H](C(=O)OC)N(C(=O)c2ccc(Br)cc2)C3=N1,82.3*,0.9,43.9,0.7,10.6,-6.4
CCOC(=O)N(C)c1c(CC)nc2c(OCc3ccc(C(F)(F)F)cc3)cccn12,18.9,3.5,-5.2,-6.3,/,10.5
Cc1cc(/C=C(\C#N)C(=O)NC2CCCCCC2)c(C)n1C,-62.2,-94.2,-15.6,16.8,-39.6,0.7
CC(C)N1CCc2c(sc(NC(=O)c3ccc(S(=O)(=O)N4CCc5ccccc54)cc3)c2C(N)=O)C1,97.7*,8.2,-52.7,8.3,3.0,-1.1
CC(C)(C)S(=O)N1Cc2cc(C(=O)NCc3ccc(Oc4ccccc4)cc3)nc(-c3cccc(-c4cc5ccccc5o4)c3)c2[C@H]1CCO (some centres undefined),39.1,-11.0,-0.7,8.1,/,-5.6
CCOC(=O)c1[nH]c2ccc(F)cc2c1NC(=O)CN1CCN(C/C=C/c2ccccc2)CC1,65.1*,17.5,2.7,11.5,47.1,-14.4
N=C1/C(=C/c2cccn2Cc2ccc(Cl)cc2)C(=O)N=C2SC=CN12,24.0,-6.4,34.4,-3.5,-3.7,-50.3*
O=C(CCC1CCCC1)NCCS(=O)(=O)N1CCN(c2ccccc2)CC1,13.9,7.8,-0.3,-2.7,12.7,-14.3
CC[C@@]1(c2ccccc2OC)C(=O)N(C(=O)OC)N1C(=O)OC,17.0,15.6,36.0,1.3,11.6,-21.2
COc1ccc(N=Cc2cc(Cc3ccccc3Cl)cc([N+](=O)[O-])c2O)cc1OC,8.2,21.8,46.1,9.1,6.0,37.1
C=CC[C@@H](CC(=O)N(CCO)Cc1ccccc1)C(=O)NC[C@H](OC(=O)[C@@H](CC=C)CC(=O)OC(C)(C)C)c1ccccc1,27.4,6.8,10.7,22.5*,-0.9,-1.3
CC(c1ccccc1C(=O)O)c1cc(F)cc2ccccc12 (centres undefined),16.1,6.3,-2.4,-6.3,/,-7.8
Cc1cccc2sc(NNC(=O)c3ccc(S(=O)(=O)N4CCCC(C)C4)cc3)nc12 (centres undefined),68.0*,10.4,4.7,1.6,42.2,6.7
COc1ccc(CCNc2cc(N3CCN(C(=O)c4ccccc4F)CC3)ccc2[N+](=O)[O-])cc1OC,44.9,-8.6,5.6,1.2,83.3*,-0.9

# Source: PubChem
